Reference: the supplement of paper PMC8047044
Structures can show the parent of a compound that is named as a salt.

Tested on: Neuro-2a
Assay: neurite formation score, plate-normalized to DMSO control mean 5.04 (score (0-8 scale)); higher = more or longer neurites
Conditions: 1 µM
Experimental: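 Neuro-2a mouse neuroblastoma cells in PLL-coated 96-well plates were pre-treated for 1 h in DMEM(+) with each kinase inhibitor at 1 µM, then switched to serum-free DMEM(-) with inhibitor to induce neurite outgrowth and fixed about 2-3 h later. Three blinded observers scored neurite formation from 0 (no neurites) to 8 (long neurites on almost all cells).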

Q: For O=C(Nc1ccc(OC(F)(F)F)cc1)c1sccc1NCc1ccnc2ccccc12, which neurite formation score is on record?
A: 3.91

Q: Which neurite formation score does the source give for CN1CCN(c2ccc(Nc3cc(-c4cccc(-n5ccc6cc(C7CC7)cc(F)c6c5=O)c4CO)cn(C)c3=O)nc2)CC1 here?
A: 5.63

Q: With NC(=O)c1cnc(N[C@@H]2CCCC[C@@H]2N)nc1Nc1cccc(-n2nccn2)c1 as the compound, how does the neurite formation score read?
A: 4.36

Q: For COc1cc2ncnc(Nc3cccc(Cl)c3F)c2cc1OC(=O)N1CCN(C)C[C@H]1C, which neurite formation score is on record?
A: 4.54

Q: With Cc1cn(-c2cc(NC(=O)c3ccc(C)c(Nc4nccc(-c5cccnc5)n4)c3)cc(C(F)(F)F)c2)cn1 [Nilotinib monohydrochloride monohydrate] as the compound, how does the neurite formation score read?
A: 4.47

Q: How did the neurite formation score turn out when COc1cc(CCc2cc(NC(=O)c3ccc(N4CC(C)NC(C)C4)cc3)n[nH]2)cc(OC)c1 (stereo not given) was run?
A: 3.9

Q: For COc1cc(N2CCC(N3CCN(C)CC3)CC2)ccc1Nc1ncnc(Nc2ccccc2S(=O)(=O)C(C)C)n1, which neurite formation score is on record?
A: 5.24

Q: For Cc1nc(Nc2cnn(C3CCNCC3)c2)nc2c1N(C)C(=O)c1cc3ccccc3cc1N2C, which neurite formation score is on record?
A: 3.96

Q: For CCN1CCN(Cc2ccc(NC(=O)Nc3ccc(Oc4cc(NC)ncn4)cc3)cc2C(F)(F)F)CC1, which neurite formation score is on record?
A: 4.57

Q: O=C(CCCCCCC(=O)Nc1ccc(I)cc1)NO [4-iodo-SAHA] was tested. Which neurite formation score did it give?
A: 5.21

Q: How did the neurite formation score turn out when CNC(=O)c1cc(Oc2ccc(NC(=O)Nc3ccc(Cl)c(C(F)(F)F)c3)c(F)c2)ccn1 [Regorafenib monohydrate] was run?
A: 4.69

Q: With C=CC(=O)Nc1ccc(CN2C(=O)N(c3cc(OC)cc(OC)c3)Cc3cnc(Nc4ccc(N5CCN(C)CC5)cc4)nc32)cc1 as the compound, how does the neurite formation score read?
A: 4.63

Q: For COC(=O)Nc1nc2cc(C(=O)c3cccs3)ccc2[nH]1 [Nocodazole], which neurite formation score is on record?
A: 1.29

Q: With COc1cc2ncc(-c3ccccc3)nc2cc1OC [Tyrphostin AG 1296] as the compound, how does the neurite formation score read?
A: 5.24

Q: Cc1cc(C)c(/C=C2\C(=O)Nc3ccccc32)[nH]1 was tested. Which neurite formation score did it give?
A: 5.02

Q: For O=C(COc1ccc(Cl)cc1)NC1CCC(NC(=O)COc2ccc(Cl)cc2)CC1 (stereo not drawn) [ISRIB (trans-isomer)], which neurite formation score is on record?
A: 4.54

Q: How did the neurite formation score turn out when CC(=O)Nc1cccc(-n2c(=O)n(C3CC3)c(=O)c3c(Nc4ccc(I)cc4F)n(C)c(=O)c(C)c32)c1 [Trametinib DMSO solvate] was run?
A: 5.02

Q: C=CC(=O)Nc1ccc2ncnc(Nc3cccc(Br)c3)c2c1 was tested. Which neurite formation score did it give?
A: 4.24

Q: CNC(=O)c1cc(Oc2ccc(NC(=O)Nc3cc(C(C)(C)C)nn3-c3ccc4ncccc4c3)c(F)c2)ccn1 [DCC-2036 (Rebastinib)] was tested. Which neurite formation score did it give?
A: 1.29

Q: For Cc1cc2c(F)c(Oc3ncnn4cc(OC[C@@H](C)O)c(C)c34)ccc2[nH]1, which neurite formation score is on record?
A: 4.57

Q: With COc1cc(Nc2ncc3c(n2)-c2ccc(Cl)cc2C(c2c(F)cccc2OC)=NC3)ccc1C(=O)O [MLN8237 (Alisertib)] as the compound, how does the neurite formation score read?
A: 4.36

Q: For Cc1nc(N)sc1-c1ccnc(Nc2ccc(N3CCOCC3)cc2)n1, which neurite formation score is on record?
A: 4.69

Q: With Cn1cnc2c(F)c(Nc3ccc(Br)cc3Cl)c(C(=O)NOCCO)cc21 [AZD6244 (Selumetinib)] as the compound, how does the neurite formation score read?
A: 4.24

Q: With c1cc(-c2cnn3cc(-c4ccc(OCCN5CCCCC5)cc4)cnc23)ccn1 [Dorsomorphin 2HCl] as the compound, how does the neurite formation score read?
A: 4.96

Q: For N#Cc1c(Oc2ccc(F)c(NC(=O)Cc3cccc(C(F)(F)F)c3)c2)ccc2nc(NC(=O)C3CC3)sc12, which neurite formation score is on record?
A: 1.9

Q: CO[C@H]1C[C@@H]2CC[C@@H](C)[C@@](O)(O2)C(=O)C(=O)N2CCCC[C@H]2C(=O)O[C@H]([C@H](C)C[C@@H]2CC[C@@H](OCCO)[C@H](OC)C2)CC(=O)[C@H](C)/C=C(\C)[C@@H](O)[C@@H](OC)C(=O)[C@H](C)C[C@H](C)/C=C/C=C/C=C/1C [Everolimus (RAD001)] was tested. Which neurite formation score did it give?
A: 4.57

Q: For COc1ccccc1-c1cc(Nc2cccc(CS(N)(=O)=O)c2)ncn1, which neurite formation score is on record?
A: 4.54

Q: For CCCCCCCCCCCCCCCCOP(=O)([O-])OCC[N+](C)(C)C [Miltefosine], which neurite formation score is on record?
A: 5.63

Q: How did the neurite formation score turn out when CN1CCC(COc2cnc(-c3cccc(Cn4nc(-c5cccc(C#N)c5)ccc4=O)c3)nc2)CC1 was run?
A: 3.69

Q: Cc1cc(C(=O)NOCCO)c(Nc2ccc(I)cc2F)n(C)c1=O was tested. Which neurite formation score did it give?
A: 3.96

Q: CCN(CCO)CCCOc1ccc2c(Nc3cc(CC(=O)Nc4cccc(F)c4)[nH]n3)ncnc2c1 [Barasertib (AZD1152-HQPA)] was tested. Which neurite formation score did it give?
A: 4.69

Q: How did the neurite formation score turn out when Cc1[nH]c(/C=C2\C(=O)Nc3ccc(S(=O)(=O)N(C)c4cccc(Cl)c4)cc32)c(C)c1C(=O)N1CCN(C)CC1 was run?
A: 3.57

Q: Nc1cccc(-c2cc3c(Oc4cccc(O)c4)ncnc3[nH]2)c1 was tested. Which neurite formation score did it give?
A: 1.88

Q: With COc1cc2ncnc(Oc3cccc(NC(=O)Nc4cc(C(C)(C)C(F)(F)F)on4)c3)c2cc1OC as the compound, how does the neurite formation score read?
A: 5.24

Q: Which neurite formation score does the source give for O=[N+]([O-])c1ccc(-c2nc(-c3ccc(F)cc3)c(-c3ccncc3)[nH]2)cc1 here?
A: 3.96

Q: CNC(=O)CN1CCC(Oc2cc3c(Nc4cccc(Cl)c4F)ncnc3cc2OC)CC1 [AZD8931 (Sapitinib)] was tested. Which neurite formation score did it give?
A: 4.29

Q: O=C1NC(=O)C(c2ccccc2[N+](=O)[O-])=C1Nc1ccc(O)c(Cl)c1 was tested. Which neurite formation score did it give?
A: 3.9

Q: With O=c1ncn2nc(Sc3ccc(F)cc3F)ccc2c1-c1c(Cl)cccc1Cl as the compound, how does the neurite formation score read?
A: 4.29

Q: Which neurite formation score does the source give for c1cn2cc(-c3ccc4cn[nH]c4c3)nc(Nc3ccc(N4CCOCC4)cc3)c2n1 here?
A: 4.54

Q: For O=S(=O)(c1cccc2c(O)nccc12)N1CCCNCC1 [Hydroxyfasudil hydrochloride], which neurite formation score is on record?
A: 3.8
